We go through 34 compounds from the supplement of paper PMC4840960.

± gives the standard deviation of the averaged measurements.

For this test, the system named is E18 rat cortical neuron-glia co-culture. Description: fiber score / MBP score (myelination specific beyond OL differentiation) (ratio); higher = more myelination-specific MBP alignment. To be noted: 5 µM; treatment time: 8 days (DIV5-DIV13). A digest of the protocol: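 Library compounds were applied at 1 or 5 µM in myelination medium, DIV5 to DIV13, to primary E18 rat cortical co-cultures grown at 20,000 cells/well in 96-well plates. After 4 % paraformaldehyde fixation and MBP/Olig2/DAPI immunostaining, four 10X fields per well in duplicate wells were scored. Each value is continuous MBP fiber length per Olig2+ nucleus divided by thresholded MBP area × intensity per Olig2+ nucleus.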
`CC12CC3CC(C)(C1)CC(N)(C3)C2` [Memantine]: the “fiber score / MBP score” value came to 0.838 ± 0.13.

For `CNC[C@H](O)c1ccc(O)c(O)c1` [Epinephrine], the “fiber score / MBP score” value stood at 3.29.

Consider `CC(C)[C@H]1CC[C@H](C(=O)N[C@H](Cc2ccccc2)C(=O)O)CC1` [Nateglinide], for which the “fiber score / MBP score” value amounted to 0.739.

`Cc1nnc(SCC2=C(C(=O)O)N3C(=O)[C@@H](NC(=O)Cn4cnnn4)[C@H]3SC2)s1` [Cefazolin]: the “fiber score / MBP score” value came out at 1.19.

In the case of `CN1CCN(c2nc3cc(C(F)(F)F)ccc3n3cccc23)CC1`, the “fiber score / MBP score” value was determined as 0.682.

As for `CC(COc1ccccc1Cc1ccccc1)N1CCCCC1` (centres undefined) [Benproperine], the “fiber score / MBP score” value came out at 0.819.

For `Cn1ccnc1S` [Methimazole], the “fiber score / MBP score” value stood at 0.312.

In the case of `C#C[C@]1(O)CC[C@H]2[C@@H]3CCc4cc(O)ccc4[C@H]3CC[C@@]21C` [Ethinyl Estradiol], the “fiber score / MBP score” value was 0.958.

As for `COc1cc(CNC(=O)CCCC/C=C\C(C)C)ccc1O` [Zucapsaicin], the “fiber score / MBP score” value turned out to be 1.51.

Turning to `Nc1nc2c(ncn2COCCO)c(=O)[nH]1` [Acyclovir], the “fiber score / MBP score” value was found to be 1.1.

With `CO[C@H]1/C=C/O[C@@]2(C)Oc3c(C)c(O)c4c(O)c(c(/C=N/N5CCN(C6CCCC6)CC5)c(O)c4c3C2=O)NC(=O)/C(C)=C\C=C\[C@H](C)[C@H](O)[C@@H](C)[C@@H](O)[C@@H](C)[C@H](OC(C)=O)[C@@H]1C` [Rifapentine], the “fiber score / MBP score” value worked out at 1.12 ± 0.52.

On to `Cc1cccc(C)c1OCC(C)N` (centres undefined) [Mexiletine], for which the “fiber score / MBP score” value was found to be 0.965.

On to `CNCC[C@H](Oc1cccc2ccccc12)c1cccs1` [Duloxetine], for which the “fiber score / MBP score” value came out at 0.881 ± 0.45.

`C[C@@H](O)[C@H]1C(=O)N2C(C(=O)O)=C(S[C@@H]3CN[C@H](C(=O)N(C)C)C3)[C@H](C)[C@H]12` [Meropenem]: the “fiber score / MBP score” value amounted to 0.804.

For `CC1(C)S[C@@H]2[C@H](/N=C/N3CCCCCC3)C(=O)N2[C@H]1C(=O)O` [Amdinocillin], the “fiber score / MBP score” value came to 0.866.

On to `COc1ccc(Cl)cc1C(=O)NCCc1ccc(S(=O)(=O)NC(=O)NC2CCCCC2)cc1` [Glyburide], for which the “fiber score / MBP score” value stood at 0.835.

Take `COC(=O)[C@H](c1ccccc1Cl)N1CCc2sccc2C1` [Clopidogrel]: the “fiber score / MBP score” value was found to be 0.858.

On to `CC(=O)N1CCN(c2ccc(OCC3COC(Cn4ccnc4)(c4ccc(Cl)cc4Cl)O3)cc2)CC1` (centres undefined) [Ketoconazole], for which the “fiber score / MBP score” value amounted to 0.267.

On to `CCOc1cc(N)c(Cl)cc1C(=O)NCC1CN(Cc2ccc(F)cc2)CCO1` (centres undefined) [Mosapride], for which the “fiber score / MBP score” value amounted to 0.556.

As to `CC[C@H]1OC(=O)[C@H](C)[C@@H](O[C@H]2C[C@@](C)(OC)[C@@H](O)[C@H](C)O2)[C@H](C)[C@@H](O[C@@H]2O[C@H](C)C[C@H](N(C)C)[C@H]2O)[C@](C)(O)C[C@@H](C)CN(C)[C@H](C)[C@@H](O)[C@]1(C)O` [Azithromycin], the “fiber score / MBP score” value came out at 0.488.

For the compound `C[C@@H]1O[C@@H](OC[C@H]2O[C@@H](Oc3c(-c4ccc(O)c(O)c4)oc4cc(O)cc(O)c4c3=O)[C@H](O)[C@@H](O)[C@@H]2O)[C@H](O)[C@H](O)[C@H]1O` [Rutin], the “fiber score / MBP score” value worked out at 0.905.

On to `CN(C)CCCC1(c2ccc(F)cc2)OCc2cc(C#N)ccc21` (centres undefined) [Citalopram], for which the “fiber score / MBP score” value turned out to be 0.571 ± 0.19.

`C#C[C@]1(O)CC[C@H]2[C@@H]3CCC4=Cc5oncc5C[C@]4(C)[C@H]3CC[C@@]21C` [Danazol]: the “fiber score / MBP score” value stood at 0.557.

`Cc1cc(NS(=O)(=O)c2ccc(N)cc2)no1` [Sulfamethoxazole]: the “fiber score / MBP score” value is 0.803.

For `c1ccc2c(CC3=NCCN3)cccc2c1` [Naphazoline], the “fiber score / MBP score” value was 1.06.

Consider `CCOC(=O)[C@H](CCc1ccccc1)N[C@@H](C)C(=O)N1CCC[C@H]1C(=O)O` [Enalapril], for which the “fiber score / MBP score” value amounted to 0.734.

Regarding `N[C@@H](C(=O)N[C@@H]1C(=O)N2C(C(=O)O)=C(CSc3c[nH]nn3)CS[C@H]12)c1ccc(O)cc1` [Cefatrizine], the “fiber score / MBP score” value is 0.832.

`CN1CC(=O)N2[C@H](c3ccc4c(c3)OCO4)c3[nH]c4ccccc4c3C[C@@H]2C1=O` [Tadalafil]: the “fiber score / MBP score” value worked out at 0.74.

In the case of `Nc1nc2c(ncn2COC(CO)CO)c(=O)[nH]1` [Ganciclovir], the “fiber score / MBP score” value worked out at 1.

In the case of `OC(c1cc(C(F)(F)F)nc2c(C(F)(F)F)cccc12)C1CCCCN1` (centres undefined) [Mefloquine], the “fiber score / MBP score” value stood at 0.574.

As for `C[C@H](CCC(=O)O)[C@H]1CC[C@H]2[C@@H]3C(=O)C[C@@H]4CC(=O)CC[C@]4(C)[C@H]3CC(=O)[C@]12C` [Dehydrocholic Acid], the “fiber score / MBP score” value was found to be 0.662.

In the case of `O=C1NC(=O)C(c2ccccc2)(c2ccccc2)N1` [Phenytoin], the “fiber score / MBP score” value worked out at 0.762.

`COc1cc2nc(N3CCN(C(=O)C4CCCO4)CC3)nc(N)c2cc1OC` (centres undefined) [Terazosin]: the “fiber score / MBP score” value stood at 1.08 ± 0.41.

Regarding `CN(C)CCCN1c2ccccc2Sc2ccc(Cl)cc21` [Chlorpromazine], the “fiber score / MBP score” value was found to be 1.17.
